# Measurements reported in PubChem BioAssay (Tox21).
# Where “and” joins values, the source holds several entries; their conditions need not be identical. Identical values can stand only once. Results filed as inconclusive are left out. Entries that show only a call come without a potency. The source holds several records for some structures; these can differ, active in one and inactive in another. Calls of active or inactive are those of the source. Calls follow the shape of the dose curve; as a rule, active = well fitted curve in the direction sought with a large enough effect in the repeat runs; inconclusive = weak or mixed curves; inactive = no such curve, though single readings can be large; an effect the other way counts as inactive or inconclusive.
# How the values were obtained:
# [1] = biological target: Cytochrome P450 2C19 (Homo sapiens) (UniProt P33261); experiment: Cytochrome P450 Family 2 Subfamily C Member 19 (CYP2C19) small molecule antagonists: luciferase reporter qHTS assay (AID 1671197); also: nearly all actives have a fitted effect of over 65% in size; as to activity change, negative = inhibition: series mostly up to about 120 µM
# Outline: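 CYP2C19 P450-Glo, 1536-well qHTS. Cpd + enzyme/proluciferin substrate 10 min RT; + NADPH regen, 37C 1 h; stop with luciferin detection reagent, 20 min RT, luminescence (RLU). Pos ctrl ketoconazole.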
# [2] = biological target: Cytochrome P450 2C9 (Homo sapiens) (UniProt P11712); experiment: Cytochrome P450 Family 2 Subfamily C Member 9 (CYP2C9) small molecule antagonists: luciferase reporter qHTS assay (AID 1671198); also: nearly all actives have a fitted effect of over 50% in size; as to activity change, negative = inhibition: series mostly up to about 120 µM
# Outline: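 CYP2C9 activity was measured with a P450-Glo proluciferin substrate. Enzyme–substrate mix was held with compound for 10 min at room temperature, then NADPH regeneration solution was added for 1 h at 37C. Luciferin product was read as luminescence.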
# [3] = biological target: Cytochrome P450 1A2 (Homo sapiens) (UniProt P05177); experiment: Cytochrome P450 Family 1 Subfamily A Member 2 (CYP1A2) small molecule antagonists: luciferase reporter qHTS assay (AID 1671199); also: nearly all actives have a fitted effect of over 50% in size; as to activity change, negative = inhibition: series mostly up to about 120 µM
# Outline: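 Steps: enzyme-substrate mix dispensed; test compounds and furafylline control pinned in; 10 min room temperature; NADPH regeneration solution added, 1 h; reaction stopped with luciferin detection reagent; luminescence read after 20 min.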
# [4] = biological target: Voltage-gated inwardly rectifying potassium channel KCNH2 (Homo sapiens) (UniProt Q12809); experiment: Human Ether-a-go-go-Related Gene (hERG) channel small molecule antagonists: fluorescence cell-based qHTS assay (AID 1671200); also: nearly all actives have a fitted effect of over 50% in size;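 as to activity change, negative = inhibition: hERG-expressing U2OS cells given a thallium stimulus after FluxOR II dye loading; series mostly up to about 77 µM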
# Outline: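 U2OS cells expressing the channel were plated at 1000 cells/well, incubated overnight at 37 C, then loaded with FluxOR II thallium-sensitive dye for 1 h at room temperature in the dark, with a further 10 min at room temperature before stimulation.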
# [5] = biological target: Cytochrome P450 3A4 (Homo sapiens) (UniProt P08684); experiment: Cytochrome P450 Family 3 Subfamily A Member 4 (CYP3A4) small molecule antagonists: luciferase reporter qHTS assay (AID 1671201); also: nearly all actives have a fitted effect of over 50% in size; as to activity change, negative = inhibition: series mostly up to about 120 µM
# Outline: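 P450-Glo CYP3A4 system with proluciferin substrate; compounds preincubated 10 min RT with enzyme-substrate mix, then NADPH regeneration added for 1 h RT. Detection reagent 20 min, luminescence read as relative luminescence units.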
# Potency is read from the fitted curve at half-maximal effect.
# Cytochrome P450 1A2 (Homo sapiens), sequence (P05177 whole entry, looked up): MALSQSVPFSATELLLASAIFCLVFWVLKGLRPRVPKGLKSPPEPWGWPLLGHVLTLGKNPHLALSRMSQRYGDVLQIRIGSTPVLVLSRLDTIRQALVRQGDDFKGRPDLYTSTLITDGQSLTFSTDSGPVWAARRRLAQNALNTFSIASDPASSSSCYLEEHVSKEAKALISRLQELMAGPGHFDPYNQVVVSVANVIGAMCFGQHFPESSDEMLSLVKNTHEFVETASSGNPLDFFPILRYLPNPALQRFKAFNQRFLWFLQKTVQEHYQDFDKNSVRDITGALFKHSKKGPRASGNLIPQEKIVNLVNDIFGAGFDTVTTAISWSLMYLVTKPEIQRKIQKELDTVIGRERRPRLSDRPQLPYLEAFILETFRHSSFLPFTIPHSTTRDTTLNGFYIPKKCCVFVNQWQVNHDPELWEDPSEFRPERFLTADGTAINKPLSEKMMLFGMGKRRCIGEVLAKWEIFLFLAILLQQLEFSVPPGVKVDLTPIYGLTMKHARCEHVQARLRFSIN
# Cytochrome P450 3A4 (Homo sapiens), sequence (P08684 whole entry, looked up): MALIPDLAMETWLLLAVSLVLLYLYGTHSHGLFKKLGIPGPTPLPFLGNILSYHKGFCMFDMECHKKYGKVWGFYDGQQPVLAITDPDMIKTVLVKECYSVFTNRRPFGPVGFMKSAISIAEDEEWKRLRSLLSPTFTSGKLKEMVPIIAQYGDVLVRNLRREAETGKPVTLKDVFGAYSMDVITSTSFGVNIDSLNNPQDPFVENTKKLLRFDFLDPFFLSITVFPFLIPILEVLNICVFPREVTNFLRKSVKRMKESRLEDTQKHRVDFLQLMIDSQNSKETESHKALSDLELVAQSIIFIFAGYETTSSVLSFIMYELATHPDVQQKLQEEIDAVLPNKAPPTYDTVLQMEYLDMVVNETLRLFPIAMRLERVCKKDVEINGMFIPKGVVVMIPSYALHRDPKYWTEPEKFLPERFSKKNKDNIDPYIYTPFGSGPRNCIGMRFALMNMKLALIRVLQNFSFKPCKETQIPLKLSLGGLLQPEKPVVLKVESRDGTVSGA
# Voltage-gated inwardly rectifying potassium channel KCNH2 (Homo sapiens), sequence (Q12809 whole entry, looked up): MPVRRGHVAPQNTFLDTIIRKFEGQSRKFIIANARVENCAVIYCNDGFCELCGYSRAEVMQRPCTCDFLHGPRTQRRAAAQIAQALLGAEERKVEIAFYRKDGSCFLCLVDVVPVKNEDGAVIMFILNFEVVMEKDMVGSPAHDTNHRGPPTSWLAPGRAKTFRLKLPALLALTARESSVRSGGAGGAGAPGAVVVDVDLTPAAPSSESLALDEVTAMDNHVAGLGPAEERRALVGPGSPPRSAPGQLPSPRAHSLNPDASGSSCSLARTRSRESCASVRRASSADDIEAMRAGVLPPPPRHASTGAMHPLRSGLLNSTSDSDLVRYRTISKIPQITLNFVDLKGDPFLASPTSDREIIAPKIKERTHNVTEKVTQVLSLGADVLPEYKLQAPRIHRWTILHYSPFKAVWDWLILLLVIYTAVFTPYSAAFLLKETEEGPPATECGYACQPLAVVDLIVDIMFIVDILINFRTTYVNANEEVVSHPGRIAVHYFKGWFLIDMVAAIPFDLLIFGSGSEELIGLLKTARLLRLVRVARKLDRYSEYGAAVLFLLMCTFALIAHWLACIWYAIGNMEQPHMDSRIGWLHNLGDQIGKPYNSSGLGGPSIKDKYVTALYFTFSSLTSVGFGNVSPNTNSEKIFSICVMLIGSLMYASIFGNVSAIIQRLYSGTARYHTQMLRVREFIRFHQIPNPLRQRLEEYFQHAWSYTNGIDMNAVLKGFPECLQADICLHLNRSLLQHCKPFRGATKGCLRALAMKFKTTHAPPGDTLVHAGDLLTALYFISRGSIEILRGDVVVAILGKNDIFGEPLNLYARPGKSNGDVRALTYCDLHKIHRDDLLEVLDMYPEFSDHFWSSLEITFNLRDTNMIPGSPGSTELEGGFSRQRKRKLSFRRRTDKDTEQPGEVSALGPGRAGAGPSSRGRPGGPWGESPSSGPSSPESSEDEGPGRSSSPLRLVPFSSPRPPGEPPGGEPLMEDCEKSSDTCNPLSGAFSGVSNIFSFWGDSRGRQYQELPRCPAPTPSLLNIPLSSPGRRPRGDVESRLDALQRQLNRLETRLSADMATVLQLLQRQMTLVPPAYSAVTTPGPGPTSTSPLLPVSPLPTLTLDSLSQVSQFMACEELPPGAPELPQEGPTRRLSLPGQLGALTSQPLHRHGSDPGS
# Cytochrome P450 2C19 (Homo sapiens), sequence (P33261 whole entry, looked up): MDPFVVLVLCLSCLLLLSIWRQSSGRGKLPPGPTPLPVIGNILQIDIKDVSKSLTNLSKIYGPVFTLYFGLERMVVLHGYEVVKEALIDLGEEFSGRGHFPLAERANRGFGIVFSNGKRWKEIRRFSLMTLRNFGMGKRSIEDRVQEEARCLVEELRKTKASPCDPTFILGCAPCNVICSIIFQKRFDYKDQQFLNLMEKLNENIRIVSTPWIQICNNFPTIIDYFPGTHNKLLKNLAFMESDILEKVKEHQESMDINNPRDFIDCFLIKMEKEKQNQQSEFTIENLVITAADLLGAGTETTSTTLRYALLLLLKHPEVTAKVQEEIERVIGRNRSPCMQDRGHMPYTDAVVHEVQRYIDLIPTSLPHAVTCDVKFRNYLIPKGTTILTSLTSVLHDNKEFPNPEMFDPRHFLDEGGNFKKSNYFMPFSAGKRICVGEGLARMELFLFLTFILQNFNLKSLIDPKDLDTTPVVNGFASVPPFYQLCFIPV
# Cytochrome P450 2C9 (Homo sapiens), sequence (P11712 whole entry, looked up): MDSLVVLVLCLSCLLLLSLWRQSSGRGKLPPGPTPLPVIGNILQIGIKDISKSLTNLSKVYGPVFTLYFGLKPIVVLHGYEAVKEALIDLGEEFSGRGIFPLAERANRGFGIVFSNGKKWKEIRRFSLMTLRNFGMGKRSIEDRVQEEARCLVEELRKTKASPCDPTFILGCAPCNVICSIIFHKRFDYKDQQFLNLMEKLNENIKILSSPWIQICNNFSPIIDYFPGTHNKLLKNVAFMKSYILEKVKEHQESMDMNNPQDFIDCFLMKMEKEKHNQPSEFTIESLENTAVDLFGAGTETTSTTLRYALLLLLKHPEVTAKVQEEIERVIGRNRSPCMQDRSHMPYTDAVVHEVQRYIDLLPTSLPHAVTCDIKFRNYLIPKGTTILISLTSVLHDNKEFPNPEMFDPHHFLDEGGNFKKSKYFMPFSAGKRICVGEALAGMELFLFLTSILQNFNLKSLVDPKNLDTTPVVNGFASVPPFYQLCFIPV
smiles,measurement,setting,value
CCCCCCCCCCCCc1ccccc1O,Potency,[1],1.57 µM (active) and 3.17 µM (active)
same,Potency,[2],7.01 µM (active) and 11.2 µM (active)
same,Potency,[3],35.1 µM (active) and 31.7 µM (active)
same,Potency,[4],inactive
same,Potency,[5],31.3 µM (active) and 63.3 µM (active)
NCCO,Potency,[1],inactive and 11.2 µM (active)
same,Potency,[2],inactive and 31.7 µM (active)
same,Potency,[3],9.47 µM (active)
same,Potency,[4],inactive
same,Potency,[5],inactive
Cc1c(O)cccc1C(=O)N[C@@H](CSc1ccccc1)[C@H](O)CN1C[C@H]2CCCC[C@H]2C[C@H]1C(=O)NC(C)(C)C,Potency,[1],9.77 µM (active)
same,Potency,[2],19.5 µM (active) and 24.5 µM (active)
same,Potency,[3],inactive
same,Potency,[4],inactive
Cc1ccc(-c2cc(C(F)(F)F)nn2-c2ccc(S(N)(=O)=O)cc2)cc1,Potency,[1],28.1 µM (active) and 50.2 µM (active)
same,Potency,[2],12.6 µM (active) and 11.2 µM (active) and 8.71 µM (active)
same,Potency,[3],inactive
c1cc(C(c2ccc(OCC3CO3)cc2)C(c2ccc(OCC3CO3)cc2)c2ccc(OCC3CO3)cc2)ccc1OCC1CO1 (stereo unspecified),Potency,[1],104 µM (active) and 56.4 µM (active)
same,Potency,[2],10.4 µM (active) and 22.4 µM (active)
same,Potency,[3],inactive
same,Potency,[4],inactive
same,Potency,[5],inactive
C=CS(=O)(=O)O,Potency,[1],inactive
same,Potency,[2],inactive
same,Potency,[3],inactive
same,Potency,[4],inactive
Cc1scc2c1N(C(=O)CN1CCN(C)CC1)c1ccccc1NC2=O,Potency,[1],inactive
same,Potency,[2],inactive
same,Potency,[3],inactive
same,Potency,[4],inactive
Cc1ccnc2c1NC(=O)c1cccnc1N2C1CC1,Potency,[1],inactive
same,Potency,[2],inactive
same,Potency,[3],33 µM (active) and inactive
same,Potency,[4],inactive
same,Potency,[5],inactive
CCCNC(C)C(=O)Nc1ccccc1C (stereo unspecified),Potency,[1],inactive
same,Potency,[2],inactive
same,Potency,[3],inactive
same,Potency,[4],inactive
same,Potency,[5],inactive
CCOc1ccccc1C(N)=O,Potency,[1],20 µM (active) and inactive
same,Potency,[2],inactive
same,Potency,[3],31.8 µM (active) and 17.4 µM (active)
same,Potency,[4],inactive
same,Potency,[5],inactive
Nc1ccc2cc3ccccc3cc2c1,Potency,[1],72.3 µM (active) and 35.6 µM (active)
same,Potency,[2],32.3 µM (active) and 31.7 µM (active)
same,Potency,[3],4.06 µM (active) and 2.24 µM (active)
same,Potency,[4],inactive
same,Potency,[5],9.1 µM (active) and 12.6 µM (active)
CC(C)(C)NCC(O)COc1ccccc1OCC1CCCO1 (stereo unspecified),Potency,[1],inactive
same,Potency,[2],inactive
same,Potency,[3],inactive
same,Potency,[4],inactive
same,Potency,[5],inactive
CC(C)(c1ccccc1)c1ccc(Nc2ccc(C(C)(C)c3ccccc3)cc2)cc1,Potency,[1],inactive
same,Potency,[2],3.55 µM (active) and 5.64 µM (active)
same,Potency,[3],inactive
same,Potency,[4],inactive
COc1ccc(CCN(C)CCCC(C#N)(c2ccc(OC)c(OC)c2)C(C)C)cc1OC (stereo unspecified),Potency,[1],inactive
same,Potency,[2],inactive
same,Potency,[3],inactive
CCCCCCC(O)CCCCCCCCCCC(=O)O (stereo unspecified),Potency,[1],inactive
same,Potency,[2],inactive
same,Potency,[3],inactive
same,Potency,[4],inactive
same,Potency,[5],inactive
O=C(O)Cn1cnnn1,Potency,[1],inactive
same,Potency,[2],inactive
same,Potency,[3],inactive
same,Potency,[4],inactive
same,Potency,[5],inactive
Cc1ccc(S(=O)(=O)Oc2ccc(N=Nc3ccc(-c4ccc(N=Nc5c(O)ccc6cc(S(=O)(=O)O)cc(S(=O)(=O)O)c56)c(C)c4)cc3C)cc2)cc1,Potency,[1],28.4 µM (active) and 51.9 µM (active)
same,Potency,[2],35.7 µM (active) and 26 µM (active)
same,Potency,[3],56.6 µM (active) and 23.2 µM (active)
same,Potency,[4],inactive
CC(=O)O[C@]1(C(C)=O)CC[C@H]2[C@@H]3C[C@H](C)C4=CC(=O)CC[C@]4(C)[C@H]3CC[C@@]21C,Potency,[1],15.9 µM (active)
same,Potency,[2],3.99 µM (active) and 13.8 µM (active)
same,Potency,[3],inactive
same,Potency,[4],inactive
c1ccc2cc3c(ccc4ccccc43)cc2c1,Potency,[1],50.2 µM (active)
same,Potency,[2],25.2 µM (active)
same,Potency,[3],897 nM (active) and 894 nM (active)
same,Potency,[4],inactive
same,Potency,[5],inactive
COC(c1ccccc1)(c1ccccc1)[C@H](Oc1nc(C)cc(C)n1)C(=O)O,Potency,[1],inactive
same,Potency,[2],inactive
same,Potency,[3],17.4 µM (active)
same,Potency,[4],inactive
NC(Cc1ccc(Cl)cc1)C(=O)O (stereo unspecified),"activity change, negative = inhibition",[1],18.5% [at 0.435 µM] (inactive)
same,"activity change, negative = inhibition",[2],6.61% [at 0.435 µM] (inactive)
same,"activity change, negative = inhibition",[3],10.8% [at 0.435 µM] (inactive)
same,"activity change, negative = inhibition",[4],10.3% [at 0.29 µM] (inactive)
same,"activity change, negative = inhibition",[5],0.0907% [at 0.435 µM] (inactive)
CCCCCCCCCCCCCCCCCl,"activity change, negative = inhibition",[1],-0.542% [at 23.6 µM] (inactive)
same,"activity change, negative = inhibition",[2],1.72% [at 23.6 µM] (inactive)
same,Potency,[3],inactive
same,"activity change, negative = inhibition",[4],-0.466% [at 15.8 µM] (inactive)
same,"activity change, negative = inhibition",[5],3.48% [at 23.6 µM] (inactive)
C/C=C/c1ccc(OCC)c(O)c1,Potency,[1],20 µM (active) and 25.2 µM (active)
same,Potency,[2],35.6 µM (active) and 28.3 µM (active)
same,Potency,[3],7.1 µM (active) and 7.96 µM (active)
same,Potency,[4],inactive
CC1COc2c(N3CCN(C)CC3)c(F)cc3c(=O)c(C(=O)O)cn1c23 (stereo unspecified),Potency,[1],inactive
same,Potency,[2],inactive
same,Potency,[3],inactive
same,Potency,[4],inactive
O=C(Nc1ccccc1SSc1ccccc1NC(=O)c1ccccc1)c1ccccc1,Potency,[1],3.19 µM (active) and 2.52 µM (active)
same,Potency,[2],505 nM (active) and 564 nM (active)
same,Potency,[3],8.01 µM (active) and 8.94 µM (active)
same,Potency,[4],inactive
same,Potency,[5],2.01 µM (active) and 5.03 µM (active)
c1ccc2n[nH]nc2c1,Potency,[1],inactive
same,Potency,[2],inactive
same,Potency,[3],inactive
same,Potency,[4],inactive
same,Potency,[5],inactive
O=C1Nc2ccccc2C1(c1ccc(O)cc1)c1ccc(O)cc1,Potency,[1],17.8 µM (active) and 9.77 µM (active)
same,Potency,[2],6.33 µM (active) and 3.89 µM (active)
same,Potency,[3],inactive
same,Potency,[4],inactive
CCCCCC(=O)O[C@]1(C(C)=O)CC[C@H]2[C@@H]3CCC4=CC(=O)CC[C@]4(C)[C@H]3CC[C@@]21C,Potency,[1],17.7 µM (active) and 17.4 µM (active)
same,Potency,[2],7.91 µM (active) and 11 µM (active)
same,Potency,[3],inactive
same,Potency,[4],19.4 µM (active)
CCc1ccc(C(c2ccc(CC)cc2)C(Cl)Cl)cc1,Potency,[1],6.43 µM (active) and 3.56 µM (active)
same,Potency,[2],14.4 µM (active) and 12.6 µM (active)
same,Potency,[3],40.6 µM (active)
same,Potency,[4],inactive
same,Potency,[5],inactive
c1cnc2cc3c(cc2n1)C1CNCC3C1,Potency,[1],inactive
same,Potency,[2],inactive
same,Potency,[3],inactive
same,Potency,[4],inactive
CC(=O)CC(C)=O,Potency,[1],inactive
same,Potency,[2],inactive
same,Potency,[3],inactive
same,Potency,[4],inactive
same,Potency,[5],inactive
Cc1cc(C2(c3cc(C)c(O)cc3C)OS(=O)(=O)c3ccccc32)c(C)cc1O,Potency,[1],7.97 µM (active) and 17.8 µM (active)
same,Potency,[2],5.03 µM (active) and 7.96 µM (active)
same,Potency,[3],31.7 µM (active)
same,Potency,[4],inactive
same,Potency,[5],2 µM (active) and 2.52 µM (active)
Nc1nc2ccccc2[nH]1,Potency,[1],inactive
same,Potency,[2],inactive
same,Potency,[3],inactive
same,Potency,[4],inactive
same,Potency,[5],inactive
OCC(CO)N[C@H]1C[C@](O)(CO)[C@@H](O)[C@H](O)[C@H]1O,Potency,[1],inactive
same,Potency,[2],inactive
same,Potency,[3],inactive
same,Potency,[4],inactive
same,Potency,[5],inactive
CC(=O)N[C@@H](CS)C(=O)O,Potency,[1],56.3 µM (active) and inactive
same,Potency,[2],inactive
same,Potency,[3],inactive
same,Potency,[4],inactive
same,Potency,[5],inactive
COC(=O)[C@H]1[C@H]2C[C@@H]3c4[nH]c5cc(OC)ccc5c4CCN3C[C@H]2C[C@@H](OC(=O)c2cc(OC)c(OC)c(OC)c2)[C@@H]1OC,Potency,[3],32.6 µM (active) and inactive
CC(=O)CC(=O)Nc1ccc2[nH]c(=O)[nH]c2c1,Potency,[3],39.9 µM (active)
